Inhibition data for 3 compounds are collected here from ChEMBL document CHEMBL1961873, “Compounds: GSK PKIS; Assays: Nanosyn kinase panel” (2012).

Experiment [1] concerns the target T1, Serine/threonine-protein kinase Nek9 (Homo sapiens) (UniProt Q8TD19).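 Further: each value is a mean percent inhibition of NEK9.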
T1 sequence (whole entry): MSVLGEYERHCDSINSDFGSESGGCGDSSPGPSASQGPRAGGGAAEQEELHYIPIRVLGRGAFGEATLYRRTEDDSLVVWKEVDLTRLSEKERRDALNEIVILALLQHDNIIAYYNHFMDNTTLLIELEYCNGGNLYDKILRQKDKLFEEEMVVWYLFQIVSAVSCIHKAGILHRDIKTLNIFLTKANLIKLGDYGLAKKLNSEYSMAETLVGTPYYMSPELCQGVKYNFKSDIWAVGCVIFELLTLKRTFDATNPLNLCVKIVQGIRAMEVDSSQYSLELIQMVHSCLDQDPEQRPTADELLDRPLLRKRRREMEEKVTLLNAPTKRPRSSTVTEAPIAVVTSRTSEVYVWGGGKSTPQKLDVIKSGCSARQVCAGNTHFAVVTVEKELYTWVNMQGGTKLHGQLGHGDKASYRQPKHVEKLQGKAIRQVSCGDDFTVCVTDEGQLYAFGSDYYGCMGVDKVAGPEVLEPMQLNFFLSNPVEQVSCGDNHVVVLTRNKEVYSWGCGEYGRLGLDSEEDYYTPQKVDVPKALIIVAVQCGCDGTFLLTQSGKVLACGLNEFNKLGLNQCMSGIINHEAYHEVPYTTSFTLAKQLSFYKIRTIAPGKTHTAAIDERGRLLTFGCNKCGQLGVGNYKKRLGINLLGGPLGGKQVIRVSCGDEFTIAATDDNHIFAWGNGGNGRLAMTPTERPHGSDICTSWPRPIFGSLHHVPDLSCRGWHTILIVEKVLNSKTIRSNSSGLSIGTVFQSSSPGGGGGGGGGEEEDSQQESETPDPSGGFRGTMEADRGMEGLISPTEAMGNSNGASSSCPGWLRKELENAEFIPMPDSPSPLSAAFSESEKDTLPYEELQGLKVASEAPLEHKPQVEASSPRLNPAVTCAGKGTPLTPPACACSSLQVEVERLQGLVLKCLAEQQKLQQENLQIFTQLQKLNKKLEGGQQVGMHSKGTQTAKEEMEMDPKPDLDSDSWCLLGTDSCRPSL
Particulars: at 1 µM.

Experiment [2] concerns the target Serine/threonine-protein kinase PLK1 (Homo sapiens) (UniProt P53350). The following applies: at 0.1 µM.
The target is the same in experiment [3]. Particulars: at 1 µM.
For experiment [4], the target named is T2, Dual specificity protein kinase TTK (Homo sapiens) (UniProt P33981).
T2 sequence (whole entry): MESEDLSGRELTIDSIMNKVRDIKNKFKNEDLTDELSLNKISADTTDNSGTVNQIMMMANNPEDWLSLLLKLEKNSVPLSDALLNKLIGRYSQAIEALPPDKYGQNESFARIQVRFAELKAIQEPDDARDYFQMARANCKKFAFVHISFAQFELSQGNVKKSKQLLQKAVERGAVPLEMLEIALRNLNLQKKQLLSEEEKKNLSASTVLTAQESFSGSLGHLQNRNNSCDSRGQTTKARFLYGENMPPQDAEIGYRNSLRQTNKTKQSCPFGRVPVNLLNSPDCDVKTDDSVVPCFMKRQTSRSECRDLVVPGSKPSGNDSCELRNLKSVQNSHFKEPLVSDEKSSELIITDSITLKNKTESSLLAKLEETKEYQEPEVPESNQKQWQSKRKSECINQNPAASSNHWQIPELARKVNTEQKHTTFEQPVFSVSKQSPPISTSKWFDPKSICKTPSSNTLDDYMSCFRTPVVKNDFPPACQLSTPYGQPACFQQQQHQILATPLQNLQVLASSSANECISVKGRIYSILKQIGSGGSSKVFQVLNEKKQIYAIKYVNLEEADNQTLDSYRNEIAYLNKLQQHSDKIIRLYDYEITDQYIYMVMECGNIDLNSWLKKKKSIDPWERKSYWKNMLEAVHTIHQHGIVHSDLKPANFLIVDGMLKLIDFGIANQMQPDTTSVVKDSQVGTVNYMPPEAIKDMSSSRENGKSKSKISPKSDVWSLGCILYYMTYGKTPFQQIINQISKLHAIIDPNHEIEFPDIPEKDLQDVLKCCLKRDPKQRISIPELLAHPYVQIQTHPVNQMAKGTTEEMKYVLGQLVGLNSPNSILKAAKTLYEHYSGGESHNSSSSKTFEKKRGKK
Particulars: at 0.1 µM.

Experiment [5] concerns T3, Receptor-type tyrosine-protein kinase FLT3 (Homo sapiens), P36888 [D835Y].
T3 sequence (whole entry): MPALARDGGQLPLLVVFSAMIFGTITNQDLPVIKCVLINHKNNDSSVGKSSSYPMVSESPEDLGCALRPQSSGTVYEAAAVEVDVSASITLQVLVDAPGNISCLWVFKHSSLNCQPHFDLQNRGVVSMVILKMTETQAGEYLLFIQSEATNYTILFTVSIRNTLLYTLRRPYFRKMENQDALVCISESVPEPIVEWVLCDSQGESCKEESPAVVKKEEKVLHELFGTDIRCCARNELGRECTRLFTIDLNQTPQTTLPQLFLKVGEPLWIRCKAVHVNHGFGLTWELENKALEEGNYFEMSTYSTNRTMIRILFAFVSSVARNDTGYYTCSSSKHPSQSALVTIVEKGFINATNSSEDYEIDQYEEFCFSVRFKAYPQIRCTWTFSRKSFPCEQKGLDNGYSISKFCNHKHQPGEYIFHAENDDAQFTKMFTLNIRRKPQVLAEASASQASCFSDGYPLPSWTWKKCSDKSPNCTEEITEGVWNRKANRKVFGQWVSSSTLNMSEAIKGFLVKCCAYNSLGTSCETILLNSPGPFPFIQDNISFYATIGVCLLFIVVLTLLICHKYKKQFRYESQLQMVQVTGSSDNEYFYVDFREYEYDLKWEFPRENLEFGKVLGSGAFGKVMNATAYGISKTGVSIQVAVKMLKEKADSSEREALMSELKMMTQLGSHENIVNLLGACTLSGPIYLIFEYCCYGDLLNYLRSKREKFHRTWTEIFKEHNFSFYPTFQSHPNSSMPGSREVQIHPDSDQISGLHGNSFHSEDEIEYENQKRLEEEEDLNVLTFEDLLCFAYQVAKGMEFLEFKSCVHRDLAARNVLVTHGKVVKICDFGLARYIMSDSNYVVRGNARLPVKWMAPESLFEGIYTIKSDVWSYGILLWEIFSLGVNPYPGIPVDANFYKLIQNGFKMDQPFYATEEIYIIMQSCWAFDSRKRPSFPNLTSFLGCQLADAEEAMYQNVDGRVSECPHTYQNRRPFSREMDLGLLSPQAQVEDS
The following applies: at 1 µM.

Experiment [6] addresses Vascular endothelial growth factor receptor 3 (Homo sapiens) (UniProt P35916). The following applies: at 0.1 µM.
Experiment [7] has the same target. Particulars: at 1 µM.
In experiment [8] the target is Macrophage colony-stimulating factor 1 receptor (Homo sapiens) (UniProt P07333). The following applies: at 0.1 µM.
Sequence of Macrophage colony-stimulating factor 1 receptor (Homo sapiens) (P07333 whole entry): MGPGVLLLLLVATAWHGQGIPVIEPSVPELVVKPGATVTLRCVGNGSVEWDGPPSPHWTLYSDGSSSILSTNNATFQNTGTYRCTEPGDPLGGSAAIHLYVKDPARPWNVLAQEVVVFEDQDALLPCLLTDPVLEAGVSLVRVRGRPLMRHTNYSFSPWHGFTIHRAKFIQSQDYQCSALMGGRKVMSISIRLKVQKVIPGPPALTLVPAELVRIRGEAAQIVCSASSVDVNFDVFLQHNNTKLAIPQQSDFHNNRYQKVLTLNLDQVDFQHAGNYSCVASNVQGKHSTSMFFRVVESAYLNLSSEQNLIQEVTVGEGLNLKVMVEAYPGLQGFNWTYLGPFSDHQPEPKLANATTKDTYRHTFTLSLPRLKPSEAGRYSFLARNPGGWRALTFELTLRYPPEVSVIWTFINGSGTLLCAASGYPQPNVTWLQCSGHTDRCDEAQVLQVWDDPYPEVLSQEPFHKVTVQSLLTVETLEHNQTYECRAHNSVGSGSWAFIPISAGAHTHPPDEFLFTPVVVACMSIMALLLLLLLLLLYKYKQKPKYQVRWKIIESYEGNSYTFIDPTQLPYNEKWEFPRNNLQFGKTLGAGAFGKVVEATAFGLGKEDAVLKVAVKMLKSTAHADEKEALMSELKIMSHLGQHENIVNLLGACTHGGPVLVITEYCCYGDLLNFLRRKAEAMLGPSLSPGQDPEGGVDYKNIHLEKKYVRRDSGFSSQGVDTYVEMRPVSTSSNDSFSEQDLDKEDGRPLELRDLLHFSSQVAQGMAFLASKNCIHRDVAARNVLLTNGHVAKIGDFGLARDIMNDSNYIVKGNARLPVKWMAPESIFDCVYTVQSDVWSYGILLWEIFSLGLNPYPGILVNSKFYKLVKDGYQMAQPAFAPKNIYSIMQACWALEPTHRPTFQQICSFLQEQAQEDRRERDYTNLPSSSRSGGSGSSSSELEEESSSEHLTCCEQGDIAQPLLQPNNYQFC
Experiment [9] shares this target. The following applies: at 1 µM.
The target of experiment [10] is Tyrosine-protein kinase Fyn (Homo sapiens) (UniProt P06241). The following applies: at 0.1 µM.
Experiment [11] shares this target. Particulars: at 1 µM.
Experiment [12] has as its target Tyrosine-protein kinase HCK (Homo sapiens) (UniProt P08631). The following applies: at 0.1 µM.
Experiment [13] shares this target. The following applies: at 1 µM.
Experiment [14] concerns the target Insulin-like growth factor 1 receptor (Homo sapiens) (UniProt P08069). Particulars: at 0.1 µM.
For experiment [15] the target is unchanged. Particulars: at 1 µM.
For experiment [16], the target named is Insulin receptor (Homo sapiens) (UniProt P06213). The following applies: at 0.1 µM.
Experiment [17] shares this target. The following applies: at 1 µM.
Experiment [18] addresses Insulin receptor-related protein (Homo sapiens) (UniProt P14616). The following applies: at 0.1 µM.
The target is the same in experiment [19]. Particulars: at 1 µM.
The target in experiment [20] is T4, Tyrosine-protein kinase ITK/TSK (Homo sapiens) (UniProt Q08881).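 Further: mean percent inhibition of ITK from the GSK PKIS screen.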
T4 sequence (whole entry): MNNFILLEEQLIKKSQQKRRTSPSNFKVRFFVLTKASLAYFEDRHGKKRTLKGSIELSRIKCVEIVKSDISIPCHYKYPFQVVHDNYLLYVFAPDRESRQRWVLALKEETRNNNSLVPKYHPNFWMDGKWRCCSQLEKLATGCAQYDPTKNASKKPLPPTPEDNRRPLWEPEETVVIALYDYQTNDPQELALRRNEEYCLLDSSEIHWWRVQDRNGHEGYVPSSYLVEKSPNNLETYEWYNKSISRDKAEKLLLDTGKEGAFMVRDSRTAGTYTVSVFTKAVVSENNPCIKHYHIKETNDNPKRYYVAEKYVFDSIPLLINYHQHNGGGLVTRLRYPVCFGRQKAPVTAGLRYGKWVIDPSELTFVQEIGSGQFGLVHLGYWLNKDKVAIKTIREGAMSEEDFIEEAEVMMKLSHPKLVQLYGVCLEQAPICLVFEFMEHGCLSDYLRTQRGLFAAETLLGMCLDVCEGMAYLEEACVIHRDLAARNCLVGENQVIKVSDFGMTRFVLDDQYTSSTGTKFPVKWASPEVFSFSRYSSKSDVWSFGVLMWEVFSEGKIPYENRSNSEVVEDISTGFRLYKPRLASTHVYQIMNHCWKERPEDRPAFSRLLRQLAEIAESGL
The following applies: at 0.1 µM.

Sequence of Insulin-like growth factor 1 receptor (Homo sapiens) (P08069 31-736 limits assumed): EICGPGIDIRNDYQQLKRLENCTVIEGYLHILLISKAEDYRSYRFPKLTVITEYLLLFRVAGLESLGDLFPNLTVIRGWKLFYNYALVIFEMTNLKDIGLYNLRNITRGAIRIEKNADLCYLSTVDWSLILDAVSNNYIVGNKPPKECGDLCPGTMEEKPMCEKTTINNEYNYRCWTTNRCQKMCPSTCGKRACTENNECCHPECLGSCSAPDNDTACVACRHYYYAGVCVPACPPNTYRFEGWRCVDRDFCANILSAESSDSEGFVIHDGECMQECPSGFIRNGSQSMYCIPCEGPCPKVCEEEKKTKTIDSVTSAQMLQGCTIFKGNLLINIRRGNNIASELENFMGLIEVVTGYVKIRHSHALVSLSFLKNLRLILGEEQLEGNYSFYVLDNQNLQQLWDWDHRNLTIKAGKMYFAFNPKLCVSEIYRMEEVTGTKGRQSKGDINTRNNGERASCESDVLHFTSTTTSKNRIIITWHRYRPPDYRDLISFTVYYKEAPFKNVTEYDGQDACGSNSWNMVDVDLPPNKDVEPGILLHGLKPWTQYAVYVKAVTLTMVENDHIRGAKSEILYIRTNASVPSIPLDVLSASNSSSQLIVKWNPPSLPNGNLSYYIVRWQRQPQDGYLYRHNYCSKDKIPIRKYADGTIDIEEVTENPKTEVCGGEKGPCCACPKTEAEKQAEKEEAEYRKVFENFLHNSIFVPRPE
Sequence of Insulin-like growth factor 1 receptor (Homo sapiens) (P08069 741-1367 limits assumed): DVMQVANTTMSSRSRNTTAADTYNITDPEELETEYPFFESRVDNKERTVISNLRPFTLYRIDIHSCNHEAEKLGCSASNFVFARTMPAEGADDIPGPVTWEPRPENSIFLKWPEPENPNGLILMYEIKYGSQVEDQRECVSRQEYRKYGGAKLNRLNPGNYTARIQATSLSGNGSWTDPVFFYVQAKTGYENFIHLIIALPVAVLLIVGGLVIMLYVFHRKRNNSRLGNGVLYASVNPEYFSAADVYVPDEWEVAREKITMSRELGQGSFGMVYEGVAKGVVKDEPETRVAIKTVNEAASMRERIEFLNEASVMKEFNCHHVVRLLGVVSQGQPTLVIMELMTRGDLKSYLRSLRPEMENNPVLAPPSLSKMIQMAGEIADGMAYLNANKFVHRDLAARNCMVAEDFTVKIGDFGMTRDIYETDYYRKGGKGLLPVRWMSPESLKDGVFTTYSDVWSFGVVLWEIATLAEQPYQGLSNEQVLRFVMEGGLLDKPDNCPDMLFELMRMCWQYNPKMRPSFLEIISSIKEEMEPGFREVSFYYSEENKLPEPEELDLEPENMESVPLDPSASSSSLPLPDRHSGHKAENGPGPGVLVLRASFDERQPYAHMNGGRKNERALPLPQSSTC
Sequence of Vascular endothelial growth factor receptor 3 (Homo sapiens) (P35916 whole entry): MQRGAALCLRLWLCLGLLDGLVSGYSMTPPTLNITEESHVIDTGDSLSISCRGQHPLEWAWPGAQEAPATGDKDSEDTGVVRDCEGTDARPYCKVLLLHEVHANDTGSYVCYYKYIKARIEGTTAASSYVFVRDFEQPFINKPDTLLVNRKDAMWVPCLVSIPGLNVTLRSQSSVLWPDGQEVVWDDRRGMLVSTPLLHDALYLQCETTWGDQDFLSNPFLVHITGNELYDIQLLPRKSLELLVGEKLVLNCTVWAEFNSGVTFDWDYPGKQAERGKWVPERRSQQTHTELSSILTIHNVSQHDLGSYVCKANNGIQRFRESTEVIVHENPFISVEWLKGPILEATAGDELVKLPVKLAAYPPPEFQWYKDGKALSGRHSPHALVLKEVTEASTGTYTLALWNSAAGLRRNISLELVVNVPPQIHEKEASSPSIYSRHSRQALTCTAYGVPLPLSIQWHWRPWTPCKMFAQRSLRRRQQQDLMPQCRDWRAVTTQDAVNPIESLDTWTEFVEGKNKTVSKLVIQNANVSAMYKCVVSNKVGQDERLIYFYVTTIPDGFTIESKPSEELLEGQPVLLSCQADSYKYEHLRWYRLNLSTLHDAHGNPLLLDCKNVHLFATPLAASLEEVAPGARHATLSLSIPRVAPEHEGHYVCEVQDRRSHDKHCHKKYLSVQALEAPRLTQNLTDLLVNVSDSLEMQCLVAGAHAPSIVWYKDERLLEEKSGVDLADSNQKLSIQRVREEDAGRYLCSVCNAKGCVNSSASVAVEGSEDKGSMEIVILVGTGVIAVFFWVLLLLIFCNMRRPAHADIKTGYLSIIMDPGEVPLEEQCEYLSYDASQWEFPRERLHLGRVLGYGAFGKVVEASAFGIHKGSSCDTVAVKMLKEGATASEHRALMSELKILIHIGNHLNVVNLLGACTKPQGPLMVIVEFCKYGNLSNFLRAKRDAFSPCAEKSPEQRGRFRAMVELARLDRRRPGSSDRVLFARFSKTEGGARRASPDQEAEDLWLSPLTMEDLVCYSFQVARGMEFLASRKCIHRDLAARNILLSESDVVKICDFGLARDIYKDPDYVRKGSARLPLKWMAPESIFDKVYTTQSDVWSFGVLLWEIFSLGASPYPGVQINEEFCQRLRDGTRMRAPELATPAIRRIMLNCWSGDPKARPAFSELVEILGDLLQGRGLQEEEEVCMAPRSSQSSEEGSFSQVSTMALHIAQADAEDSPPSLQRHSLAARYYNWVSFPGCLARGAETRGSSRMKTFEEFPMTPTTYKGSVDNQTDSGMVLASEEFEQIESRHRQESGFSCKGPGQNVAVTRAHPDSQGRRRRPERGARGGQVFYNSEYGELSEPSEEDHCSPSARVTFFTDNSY
Sequence of Serine/threonine-protein kinase PLK1 (Homo sapiens) (P53350 whole entry): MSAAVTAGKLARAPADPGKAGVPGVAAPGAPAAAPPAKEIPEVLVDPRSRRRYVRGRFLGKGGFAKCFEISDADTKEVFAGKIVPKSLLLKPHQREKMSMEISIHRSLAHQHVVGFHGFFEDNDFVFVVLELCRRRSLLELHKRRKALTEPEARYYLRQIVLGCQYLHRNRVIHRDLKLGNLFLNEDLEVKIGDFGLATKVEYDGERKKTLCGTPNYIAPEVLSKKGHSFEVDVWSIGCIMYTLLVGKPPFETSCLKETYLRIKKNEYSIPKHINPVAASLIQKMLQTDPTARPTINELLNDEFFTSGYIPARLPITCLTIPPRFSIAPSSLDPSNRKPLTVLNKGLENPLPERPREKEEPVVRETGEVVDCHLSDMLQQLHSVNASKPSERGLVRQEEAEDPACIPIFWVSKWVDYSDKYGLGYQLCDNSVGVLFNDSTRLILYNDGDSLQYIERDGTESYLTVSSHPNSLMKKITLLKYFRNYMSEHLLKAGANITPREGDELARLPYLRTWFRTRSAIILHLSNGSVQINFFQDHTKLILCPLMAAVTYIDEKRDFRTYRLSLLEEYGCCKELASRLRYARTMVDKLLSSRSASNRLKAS
Sequence of Tyrosine-protein kinase HCK (Homo sapiens) (P08631 2-526 limits assumed): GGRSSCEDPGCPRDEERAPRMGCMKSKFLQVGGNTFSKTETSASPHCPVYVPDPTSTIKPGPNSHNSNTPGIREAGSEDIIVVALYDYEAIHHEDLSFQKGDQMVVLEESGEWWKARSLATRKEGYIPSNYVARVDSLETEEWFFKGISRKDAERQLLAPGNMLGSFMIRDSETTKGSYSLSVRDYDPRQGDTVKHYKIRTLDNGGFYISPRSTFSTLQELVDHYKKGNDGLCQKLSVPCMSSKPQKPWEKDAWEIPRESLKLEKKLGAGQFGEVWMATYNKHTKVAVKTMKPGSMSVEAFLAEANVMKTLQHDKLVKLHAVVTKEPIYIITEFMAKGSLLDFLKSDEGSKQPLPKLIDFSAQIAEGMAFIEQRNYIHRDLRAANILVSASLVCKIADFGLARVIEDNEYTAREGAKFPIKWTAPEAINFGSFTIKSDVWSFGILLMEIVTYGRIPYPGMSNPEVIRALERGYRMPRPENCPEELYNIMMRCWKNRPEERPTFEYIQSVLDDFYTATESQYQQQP

By inhibition is commonly meant the change of the read-out against control, counted positive when it falls. Regarding `Cn1cc(C=C2C(=O)Nc3cccnc32)c2ccccc21`, the inhibition in experiment [1] was determined as 4.67%; in experiment [2], 2.71%; in [3], 1.58%; in [4], 9.66%; in experiment [5] it was 77.5%; in experiment [6] it was 4.88%. Also, the inhibition in [7] came to 30.3%; in experiment [8], 6.48%; in experiment [9] it was 30.9%; in experiment [10], 4.64%; in experiment [11], 15.4%; in experiment [12] it was 6.56%. Moreover, the inhibition in experiment [13] was 42.1%; in experiment [14], 1.72%; in experiment [15], 8.98%; in experiment [16], 3.49%; in experiment [17] it was 20.1%; in [18], 0.41%. Further, the inhibition in [19] came out at 1.8%; in experiment [20], 2.56%.

For the compound `COC(=O)Nc1nc2cc(Oc3ccc(NC(=O)Nc4cccc(C(=O)O)c4)cc3)ccc2[nH]1`, the inhibition in experiment [1] is 1.76%; in [2] it was 0.16%; in experiment [3] it was 0.8%; in experiment [4] it was 1.59%; in experiment [5], 4.78%; in experiment [7], -5.74%. Also, the inhibition in experiment [8] was 3.75%; in experiment [9], 8.4%; in [10] it was -5.06%; in experiment [11] it was 0.19%; in experiment [12], 0.97%; in experiment [13], 3.15%. Further, the inhibition is -3.37% in experiment [14]; -7.4% in experiment [15]; 2.72% in [16]; 0.58% in experiment [17]; 1.16% in experiment [18]; 2.82% in experiment [19]. Besides, the inhibition in experiment [20] is -2.99%.

In the case of `CCN1CCC(CC(=O)Nc2n[nH]c3nc(-c4cccs4)c(Br)cc23)CC1`, the inhibition is 0.2% in experiment [1]; -3.36% in [2]; -3.47% in experiment [3]; -6.26% in experiment [4]; 10.7% in experiment [5]; 1.17% in experiment [6]. The inhibition was 2.51% in experiment [7]; -2.02% in experiment [8]; 0.93% in experiment [9]; -0.42% in [10]; -1.4% in experiment [11]; -0.44% in experiment [12]. For the same compound, the inhibition was 0.93% in [13]; -1.09% in experiment [14]; 1.31% in experiment [15]; -0.61% in experiment [16]; -1.43% in [17]; -2.33% in [18]. Also, the inhibition in experiment [19] was 0.01%; in [20] it was -0.21%.
